This is part of a sample that, as a whole, favours compounds with a hit. Of some 83,000 tested, about 20% had one in any assay.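 In brief: 96-well plates, 48 h treatment, single concentration, percent growth endpoint.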 Calls of active or inactive are those of the source. Rule for the calls: active = growth percent below 10; inactive = the rest.
Columns and labels:
Assay in all cases: NCI-60 one-dose screen, 48 h (100 = growth as untreated, 0 = no growth, -100 = all killed)
Conditions in all cases: 10 µM unless noted
NCI-H23 lung = system: NCI-H23 lung
NCI-H226 lung = system: NCI-H226 lung
NCI-H322M lung = system: NCI-H322M lung
HOP-62 NSCLC = system: HOP-62 NSCLC
NCI-H460 lung = system: NCI-H460 lung
HOP-92 NSCLC = system: HOP-92 NSCLC
A549/ATCC NSCLC = system: A549/ATCC NSCLC
786-0 renal = system: 786-0 renal
COLO 205 colon = system: COLO 205 colon

Measured: growth

COc1ccc(C2=NN(C(N)=S)C(c3ccc4c(c3)OCO4)C2)cc1 (stereo unspecified)
inactive: NCI-H23 lung 26.7% | NCI-H226 lung 58.2% | NCI-H322M lung 25.6% | HOP-62 NSCLC 46.7% | NCI-H460 lung 42.6% | HOP-92 NSCLC 54% | A549/ATCC NSCLC 58.6% | 786-0 renal 30.6% | COLO 205 colon 56.5%

Cc1ccc2nc(SCC(=O)Nc3ccc(-c4nc5ccccc5s4)c(Cl)c3)[nH]c2c1
inactive: NCI-H23 lung 109% | NCI-H226 lung 98.7% | NCI-H322M lung 101% | HOP-62 NSCLC 114% | NCI-H460 lung 116% | HOP-92 NSCLC 98% | A549/ATCC NSCLC 98.3% | 786-0 renal 98.1% | COLO 205 colon 107%

C(=C1c2ccccc2-c2ccccc21)c1ccncc1
inactive: NCI-H23 lung 58.5% | NCI-H226 lung 86.8% | NCI-H322M lung 80.1% | HOP-62 NSCLC 56.3% | NCI-H460 lung 33.7% | HOP-92 NSCLC 55.9% | A549/ATCC NSCLC 49.1% | 786-0 renal 58.2% | COLO 205 colon 49.4%

N#Cc1ccc(-c2csc(Nc3ccc4nc5n(c(=O)c4c3)CCC5)n2)cc1
inactive: NCI-H23 lung 105% | NCI-H226 lung 105% | NCI-H322M lung 104% | HOP-62 NSCLC 108% | NCI-H460 lung 101% | HOP-92 NSCLC 169% | A549/ATCC NSCLC 101% | 786-0 renal 104% | COLO 205 colon 109%

COc1cc(/C=C/c2cc(/C=C/c3ccc(O)c(OC)c3)n(C(=O)c3ccc(Cl)cc3)n2)ccc1O
inactive: NCI-H23 lung 21.8% | NCI-H226 lung 48.4% | NCI-H322M lung 28.5% | HOP-62 NSCLC 20.3% | A549/ATCC NSCLC 12.4% | 786-0 renal 19.5% | COLO 205 colon 98.7%
active: NCI-H460 lung 4.86% | HOP-92 NSCLC -2.95%

O=C(O)C1C(c2ccccc2)c2ccccc2C(O)C1CO (stereo unspecified)
inactive: NCI-H23 lung 106% | NCI-H226 lung 105% | NCI-H322M lung 112% | HOP-62 NSCLC 107% | NCI-H460 lung 111% | HOP-92 NSCLC 89.1% | A549/ATCC NSCLC 111% | 786-0 renal 107% | COLO 205 colon 99.7%

Cn1cc(NC(=O)Nc2cc(C(=O)O)n(C)c2)cc1C(=O)O
inactive: NCI-H23 lung 109% | NCI-H226 lung 82.1% | NCI-H322M lung 100% | HOP-62 NSCLC 94.3% | NCI-H460 lung 120% | HOP-92 NSCLC 119% | A549/ATCC NSCLC 102% | 786-0 renal 109% | COLO 205 colon 113%

Clc1ccc2c(c1)C(Br)c1cc(Cl)cc(Cl)c1-2 (stereo unspecified)
inactive: NCI-H23 lung 14.8% | NCI-H226 lung 14.4% | NCI-H322M lung 81.4% | HOP-62 NSCLC 88.1% | NCI-H460 lung 99.9% | HOP-92 NSCLC 53.5% | A549/ATCC NSCLC 98.4% | 786-0 renal 84.9% | COLO 205 colon 103%

COc1cnc2c(c1)C(=O)c1c-2n(CCCn2ccnc2)c(=O)c2cc(F)ccc12
active: NCI-H23 lung -36.7% | NCI-H226 lung -67.9% | NCI-H322M lung -1.28% | HOP-62 NSCLC -29.8% | NCI-H460 lung -62.9% | HOP-92 NSCLC -15.9% | A549/ATCC NSCLC -20.8% | 786-0 renal -62.6% | COLO 205 colon -34%

COc1cnc2c(c1)C(=O)c1c-2n(CCCNC2=NCCS2)c(=O)c2cc(F)ccc12
inactive: NCI-H322M lung 46.6% | HOP-62 NSCLC 11.2% | HOP-92 NSCLC 50.9% | COLO 205 colon 22.1%
active: NCI-H23 lung 6.62% | NCI-H226 lung 3.93% | NCI-H460 lung -43.8% | A549/ATCC NSCLC 9.29% | 786-0 renal -90.5%

CC(=O)c1ccc(NS(=O)(=O)c2ccc([N+](=O)[O-])cc2)cc1
inactive: NCI-H23 lung 105% | NCI-H226 lung 99.4% | NCI-H322M lung 121% | HOP-62 NSCLC 87% | NCI-H460 lung 114% | HOP-92 NSCLC 83.4% | A549/ATCC NSCLC 95.5% | 786-0 renal 105% | COLO 205 colon 106%

COc1cccc(/C=N\NC(=O)c2ccncc2)c1O
inactive: NCI-H23 lung 58.5% | NCI-H226 lung 61.8% | NCI-H322M lung 19% | HOP-62 NSCLC 50.8% | NCI-H460 lung 15.9% | HOP-92 NSCLC 55.1% | A549/ATCC NSCLC 73.2% | 786-0 renal 35.5% | COLO 205 colon 50.1%

CSc1nc2nc3c(nc2c(=O)n1C)C(=O)c1ccccc1C3=O
active: NCI-H23 lung -26.4% | NCI-H226 lung -55.6% | NCI-H322M lung -89.8% | HOP-62 NSCLC -97.9% | NCI-H460 lung -62% | HOP-92 NSCLC -40% | A549/ATCC NSCLC -67.3% | 786-0 renal -50.5% | COLO 205 colon -86.2%

COc1ccc(OC)c(CCn2cncc2-c2c[nH]c3cc(Br)ccc23)c1
inactive: NCI-H23 lung 30.1% | NCI-H226 lung 41.5% | NCI-H322M lung 87.1% | HOP-62 NSCLC 38% | NCI-H460 lung 36.7% | HOP-92 NSCLC 20.6% | A549/ATCC NSCLC 31.2% | 786-0 renal 59.5%
active: COLO 205 colon 7.59%

CC[C@@H](C)/C=C(C)/C=C/C(O)=C1\C(=O)N[C@@H](Cc2ccc(OC(=O)[C@@](OC)(c3ccccc3)C(F)(F)F)cc2)C1=O
inactive: NCI-H23 lung 99.2% | NCI-H226 lung 104% | NCI-H322M lung 91% | HOP-62 NSCLC 110% | NCI-H460 lung 79.8% | HOP-92 NSCLC 41.5% | A549/ATCC NSCLC 97.2% | 786-0 renal 90.8% | COLO 205 colon 118%

N#CC(C#N)C(C#N)C#N
inactive: NCI-H23 lung 97.7% | NCI-H226 lung 99.9% | NCI-H322M lung 103% | HOP-62 NSCLC 90.9% | NCI-H460 lung 105% | HOP-92 NSCLC 102% | A549/ATCC NSCLC 79% | 786-0 renal 101% | COLO 205 colon 99.3%

CC(=O)N1N=C(c2ccc(Nc3nc(NCCO)nc(NCCO)n3)cc2)CC1c1ccc(Cl)cc1 (stereo unspecified)
inactive: NCI-H23 lung 95.6% | NCI-H226 lung 103% | NCI-H322M lung 89.3% | HOP-62 NSCLC 93.7% | NCI-H460 lung 101% | HOP-92 NSCLC 109% | A549/ATCC NSCLC 78.6% | 786-0 renal 89% | COLO 205 colon 102%

CC(NC(=O)Oc1cccc2ccccc12)c1ccccc1 (stereo unspecified)
inactive: NCI-H23 lung 92.8% | NCI-H226 lung 99.7% | NCI-H322M lung 107% | HOP-62 NSCLC 100% | NCI-H460 lung 105% | HOP-92 NSCLC 103% | A549/ATCC NSCLC 73.1% | 786-0 renal 103% | COLO 205 colon 110%

Nc1nc(Nc2ccccc2SSc2ccccc2Nc2nc(N)nc(-c3ccc(I)cc3)n2)nc(-c2ccc(I)cc2)n1
active: A549/ATCC NSCLC -19.9%
inactive: NCI-H23 lung 47.3% | NCI-H226 lung 69.8% | NCI-H322M lung 81.1% | HOP-62 NSCLC 26.1% | NCI-H460 lung 54.8% | HOP-92 NSCLC 107% | 786-0 renal 86.9% | COLO 205 colon 112%

CCC(=O)Nc1cc2c(cc1Cl)-c1ccccc1C2
inactive: NCI-H23 lung 89.1% | NCI-H226 lung 81.7% | NCI-H322M lung 106% | HOP-62 NSCLC 97.6% | NCI-H460 lung 98.2% | HOP-92 NSCLC 76.9% | A549/ATCC NSCLC 94.2% | 786-0 renal 91.5% | COLO 205 colon 99.4%

C[C@H](C(=O)N[C@@H](Cc1ccc(-c2ccccc2)cc1)C(=O)NC1CC(C)(C)NC(C)(C)C1)c1ccc(-c2ccccc2)c(F)c1
active: NCI-H23 lung -42% | NCI-H226 lung -26.7% | NCI-H322M lung -34% | HOP-62 NSCLC -67.4% | NCI-H460 lung -76.4% | HOP-92 NSCLC -69.7% | A549/ATCC NSCLC -76.9% | 786-0 renal -88.6% | COLO 205 colon -81.8%

Cc1sc2nc3c4ccccc4c(NCCCN(C)C)nn3c(=O)c2c1C
inactive: NCI-H23 lung 60.9% | NCI-H226 lung 42.8% | NCI-H322M lung 83.1% | HOP-62 NSCLC 61.7% | NCI-H460 lung 23.6% | HOP-92 NSCLC 29% | A549/ATCC NSCLC 15% | 786-0 renal 55.7%
active: COLO 205 colon -57.4%

Oc1c(Cl)cc(Oc2cc(Cl)c(O)c(CN3CCOCC3)c2)cc1CN1CCOCC1
inactive: NCI-H23 lung 99.6% | NCI-H226 lung 92.7% | NCI-H322M lung 96% | HOP-62 NSCLC 81.2% | NCI-H460 lung 93.4% | HOP-92 NSCLC 79% | A549/ATCC NSCLC 78.7% | 786-0 renal 105% | COLO 205 colon 105%

O=C1NC(=O)/C(=C\c2ccco2)S1
inactive: NCI-H23 lung 101% | NCI-H226 lung 95.8% | NCI-H322M lung 111% | HOP-62 NSCLC 90.7% | NCI-H460 lung 105% | HOP-92 NSCLC 87% | A549/ATCC NSCLC 108% | 786-0 renal 99% | COLO 205 colon 91.4%

O=C(Nc1ccccc1OC(=O)c1ccccc1)c1ccccc1
inactive: NCI-H23 lung 70.6% | NCI-H226 lung 104% | NCI-H322M lung 72.3% | HOP-62 NSCLC 85.2% | NCI-H460 lung 98.1% | HOP-92 NSCLC 89.5% | A549/ATCC NSCLC 81.3% | 786-0 renal 96% | COLO 205 colon 108%

CC(C)OP(=O)(OC(C)C)c1ncc(-c2ccc(C(F)(F)F)cc2)c(NC2CCCCCC2)n1
active: NCI-H23 lung -47.6% [33.3 µM] | NCI-H226 lung -50.3% [33.3 µM] | NCI-H322M lung -70% [33.3 µM] | HOP-62 NSCLC -27.1% [33.3 µM] | NCI-H460 lung -64.5% [33.3 µM] | HOP-92 NSCLC -93.7% [33.3 µM] | A549/ATCC NSCLC -33.6% [33.3 µM] | 786-0 renal -67.6% [33.3 µM] | COLO 205 colon -78% [33.3 µM]

NS(=O)(=O)c1ccc(-n2ncc3c(NC4CCCCC4)ncnc32)cc1
inactive: NCI-H23 lung 103% | NCI-H226 lung 91.5% | NCI-H322M lung 107% | HOP-62 NSCLC 101% | NCI-H460 lung 110% | HOP-92 NSCLC 47.4% | A549/ATCC NSCLC 83% | 786-0 renal 81% | COLO 205 colon 95%

COc1cc(/C=C2\CN(S(=O)(=O)c3ccc(C)cc3)C/C(=C\c3cc(CN4CCOCC4)c(O)c(OC)c3)C2=O)cc(CN2CCOCC2)c1O
inactive: A549/ATCC NSCLC 19.4%
active: NCI-H23 lung -57.1% | NCI-H226 lung -40.2% | NCI-H322M lung -15.6% | HOP-62 NSCLC -16% | NCI-H460 lung -46.9% | HOP-92 NSCLC -30.3% | 786-0 renal -54.3% | COLO 205 colon -25.5%

COc1ccc2c(c1)sc1nc(-c3ccc(Br)cc3)cn12
inactive: NCI-H23 lung 100% | NCI-H226 lung 101% | NCI-H322M lung 99.8% | HOP-62 NSCLC 108% | NCI-H460 lung 117% | HOP-92 NSCLC 101% | A549/ATCC NSCLC 95% | 786-0 renal 98% | COLO 205 colon 129%

Reference: PubChem BioAssay (NCI)
